Laboratory results published in the supplement of paper PMC6555819.

Tests used:
Assay in all cases: PBM binding z-score (relative to random genomic background probes); higher = stronger binding; sequences stand for … in GC…GCGATTGACAGCGTAGAATGAAGG
[1] = tested on: FXR:RXRa (NR concentration 270 nM, RXRa partner concentration 90 nM)
Summary of the method: (§1)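 Antibodies against each partner of ligand-free nuclear receptor dimers (one per run) detected binding on custom Agilent 4×180K protein-binding microarrays after 1 h incubation. The double-stranded probes had 34-nt variable regions carrying direct-repeat seeds, single-nucleotide variants, half-site ablations and random human genomic background sequences. Binding z-scores, from regression-normalized fluorescence, use the random background probes as reference.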

[2] = tested on: LXRa:RXRa (NR concentration 270 nM, RXRa partner concentration 90 nM)
Summary of the method: as §1

[3] = tested on: LXRa homodimer (NR concentration 270 nM)
Summary of the method: as §1

[4] = tested on: LXRb:RXRa (NR concentration 270 nM, RXRa partner concentration 90 nM)
Summary of the method: as §1

[5] = tested on: LXRb homodimer (NR concentration 270 nM)
Summary of the method: as §1

[6] = tested on: PPARa:RXRa (NR concentration 270 nM, RXRa partner concentration 90 nM)
Summary of the method: as §1

[7] = tested on: PPARg:RXRa (NR concentration 180 nM, RXRa partner concentration 90 nM)
Summary of the method: as §1

[8] = tested on: PPARg:RXRa 270nM:90nM, anti-RXR (NR concentration 270 nM, RXRa partner concentration 90 nM)
Summary of the method: as §1

[9] = tested on: PPARg:RXRa 30nM:10nM, anti-RXR (NR concentration 30 nM, RXRa partner concentration 10 nM)
Summary of the method: as §1

[10] = tested on: PPARg:RXRa 90nM:30nM, anti-RXR (NR concentration 90 nM, RXRa partner concentration 30 nM)
Summary of the method: as §1

[11] = tested on: PPARg:RXRa DBDmut IVT, anti-RXR (DBD mutation: RXRa K156A/R161A, NR concentration 270 nM, RXRa partner concentration 90 nM)
Summary of the method: as §1

[12] = tested on: PPARg:RXRa IVT, anti-PPARg (NR concentration 270 nM, RXRa partner concentration 90 nM)
Summary of the method: as §1

[13] = tested on: PPARg DBDmut:RXRa IVT, anti-PPARg (DBD mutation: PPARg1 K132A/R137A, NR concentration 270 nM, RXRa partner concentration 90 nM)
Summary of the method: as §1

[14] = tested on: PPARg DBDmut IVT, anti-PPARg (DBD mutation: PPARg1 K132A/R137A, NR concentration 270 nM)
Summary of the method: as §1

[15] = tested on: PPARg homodimer (NR concentration 180 nM)
Summary of the method: as §1

[16] = tested on: PXR:RXRa (NR concentration 270 nM, RXRa partner concentration 90 nM)
Summary of the method: as §1

[17] = tested on: PXR homodimer (NR concentration 270 nM)
Summary of the method: as §1

[18] = tested on: RARa:RXR (NR concentration 270 nM, RXRa partner concentration 90 nM)
Summary of the method: as §1

[19] = tested on: RARa homodimer (NR concentration 270 nM)
Summary of the method: as §1

[20] = tested on: RARb:RXRa (NR concentration 270 nM, RXRa partner concentration 90 nM)
Summary of the method: as §1

Sequence | PBM binding z-score [1] | PBM binding z-score [2] | PBM binding z-score [3] | PBM binding z-score [4] | PBM binding z-score [5] | PBM binding z-score [6] | PBM binding z-score [7] | PBM binding z-score [8] | PBM binding z-score [9] | PBM binding z-score [10] | PBM binding z-score [11] | PBM binding z-score [12] | PBM binding z-score [13] | PBM binding z-score [14] | PBM binding z-score [15] | PBM binding z-score [16] | PBM binding z-score [17] | PBM binding z-score [18] | PBM binding z-score [19] | PBM binding z-score [20]
CTACCAAGGTGAACAAGGTCGATGATTACTATTC | 0.946 | 0.835 | 0.167 | 1.18 | -0.531 | 2.13 | 1.2 | 0.941 | 0.12 | 0.353 | 2.72 | 2.64 | 0.547 | 0.654 | 0.419 | 1.43 | 0.443 | 1.63 | 0.548 | 1.95
CGAACTATGTCAGAACAGGACAGTGAAGGATGAT | 0.0056 | -0.347 | -0.162 | -0.473 | 0.636 | 0.0465 | 0.811 | 0.229 | 0.135 | -0.000779 | 1.99 | 1.16 | 0.888 | 0.9 | 0.278 | -0.225 | 0.0805 | 0.0752 | 0.625 | 0.461
TATAGCAGGCCAGAGGGTCACTCAAGAGGTACGG | 1.02 | 1.2 | -0.173 | 1.21 | -0.338 | 2.59 | 2.56 | 3.15 | 1.56 | 3.12 | -0.0119 | 1.41 | 0.475 | -0.0534 | 1.11 | 1.73 | -0.392 | 2.46 | -0.269 | 2.09
ATCGAAAGGTCGTGAGTTGAGTATACAGAAAGGC | 4.98 | 3.53 | 0.0498 | 2.99 | 0.743 | 4.84 | 3.55 | 3.9 | 1.82 | 2.85 | -0.00462 | 1.66 | 1.4 | 1.03 | 1.91 | 3.2 | 0.152 | 3.9 | 0.363 | 3.82
CCTCGGAGGACAACAGTAGGTCAGAGCTGCCAGA | 0.249 | 0.959 | 1.04 | 0.175 | -0.765 | 1.37 | 0.475 | 0.552 | -0.754 | 0.0572 | 1.42 | 2.02 | -1.19 | -2.12 | 0.785 | 0.462 | -0.203 | 0.798 | -0.275 | 2.05
CATACTAGGTCAAGGTCAAAGTCGGTTTGTGCCA | 6.62 | 5.81 | 5.27 | 4.77 | 1.99 | 5.6 | 8.52 | 7.01 | 5.63 | 6.93 | 7.56 | 7.98 | 3.58 | 0.96 | 5.3 | 5.33 | 2.51 | 5.37 | 2.9 | 4.96
TATACAGGGTCAATGGCCAGAGTACGAATGTCGA | 5.92 | 5.45 | 1.39 | 3.89 | 2.05 | 5.16 | 5.11 | 4.94 | 2.12 | 3.87 | 1.79 | 3.99 | 1.48 | 1.03 | 1.97 | 3.23 | 0.633 | 3.75 | 0.771 | 4.05
AGAATGAGGTTATTAAGATCAGGGCATTGCGGTC | 1.9 | 1.95 | 0.705 | 1.39 | -0.0987 | 2.66 | 1.67 | 2.33 | 1 | 1.39 | 3.64 | 2.96 | 0.978 | -0.0431 | 1.27 | 1.83 | 1.83 | 1.79 | 0.408 | 1.75
TGAATGAGGTTAAAGATCAGGGCACGTGGCGTCG | 2.95 | 2.69 | 0.0826 | 1.81 | 0.456 | 4.53 | 5.69 | 6.11 | 4.67 | 6.24 | 2.37 | 3.82 | 1.31 | 1.27 | 0.587 | 2.32 | 0.062 | 3.3 | 0.14 | 2.41
CGTCCAAGTTCAGCAGGTCAGTGAAAGCGACGTG | 2.28 | 2.06 | 1.12 | 1.53 | -0.267 | 2.49 | 0.395 | 1.17 | -0.436 | 0.285 | 0.444 | 0.339 | -0.163 | -0.669 | 1.77 | 2.59 | 1.6 | 2.38 | 0.583 | 3.75
CCTACTGGGCTAAAGGTCATTGATTCCAATGCTC | 4.68 | 4.85 | 4.14 | 4.48 | 0.6 | 6.09 | 11.2 | 9.38 | 9.13 | 10.4 | 4.37 | 6.31 | -0.17 | -0.112 | 4.02 | 4.97 | 1.35 | 5.44 | 0.872 | 4.26
ACAGACAGGTGACGAAGGTAACTCAGGCTATCAT | -0.34 | -0.14 | -0.233 | -0.231 | -0.858 | 0.582 | 0.955 | 0.489 | -0.242 | 0.424 | 0.762 | 1.19 | 0.0336 | -0.57 | -0.168 | -0.208 | -0.237 | 0.144 | 0.0267 | 0.637
TATCCAGGGTCAAAGGCCAGAGTACGAATGTCGA | 7.03 | 5.91 | 2.02 | 5.03 | 2.02 | 6.22 | 7.96 | 7.53 | 5.26 | 6.94 | 2.23 | 4.91 | 0.174 | 1.96 | 2.06 | 4.77 | 0.563 | 6.33 | 1.05 | 4.55
ACTAGTTGGTCAGCTGAGGTCACACAGAATTCGG | 3.75 | 3.32 | 2.31 | 3.64 | 0.768 | 3.8 | 1.87 | 2.46 | 0.831 | 1.73 | 1.48 | 3.02 | 0.452 | 0.375 | 2.18 | 5.36 | 1.87 | 4.56 | 0.455 | 3.72
